“And” between values parts separate entries of the source, which are not always exact repeats. Equal entries are not always repeated. Out of some 5,500 compounds screened, about 2,000 (36%) were called active. Another 18% or so got no clear call; they are omitted. Rule as the data show it: active = normalized growth mostly below about 0.91 (no sharp cut-off); inconclusive = no clear call, values can overlap the other calls; inactive = mostly above about 0.92. Some of the results follow.
Experiment: chemical genetic growth profiling, strain panel (AID 1159580);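 also: tested at 20 µM; growth read once vehicle control cultures reached saturation at 30 °C; 1 = growth at the plate median or of vehicle wells; lower values mean less growth of the strain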
Settings: growth OD

Measured: normalized growth

N=c1nc(N2CCCCC2)cc(N)n1O
inactive: S. cerevisiae deletion strains, locus YJR075W, strain HOC1, stronger effect = lower value 1 | S. cerevisiae deletion strains, locus YKL009W, strain mrt4, stronger effect = lower value 0.948 | S. cerevisiae deletion strains, locus YKL068W, stronger effect = lower value 0.993 | S. cerevisiae deletion strains, locus YKL085W, strain MDH1 (second series), stronger effect = lower value 0.995 | S. cerevisiae deletion strains, locus YKL085W, strain MDH1, stronger effect = lower value 0.995 | S. cerevisiae deletion strains, locus YKL160W, strain elf1, stronger effect = lower value 0.969 | S. cerevisiae deletion strains, locus YKL190W, strain CNB1, stronger effect = lower value 0.996 | S. cerevisiae deletion strains, locus YKR001C, strain vps1, stronger effect = lower value 0.995 | S. cerevisiae deletion strains, locus YKR026C, strain gcn3, stronger effect = lower value 0.997 | S. cerevisiae deletion strains, locus YKR091W, strain srl3, stronger effect = lower value 0.977 | S. cerevisiae deletion strains, locus YLL001W, strain dnm1, stronger effect = lower value 0.932 | S. cerevisiae deletion strains, locus YLL026W, stronger effect = lower value 0.985 | S. cerevisiae deletion strains, locus YLL041C, strain sdh2, stronger effect = lower value 0.99 | S. cerevisiae deletion strains, locus YLR027C, strain aat2, stronger effect = lower value 1.01 | S. cerevisiae deletion strains, locus YLR039C, strain RIC1, stronger effect = lower value 0.976 | S. cerevisiae deletion strains, locus YLR058C, strain SHM2, stronger effect = lower value 0.97 | S. cerevisiae deletion strains, locus YLR102C, strain apc9, stronger effect = lower value 0.981 | S. cerevisiae deletion strains, locus YLR113W, strain HOG1, stronger effect = lower value 0.984 | S. cerevisiae deletion strains, locus YLR221C, strain rsa3, stronger effect = lower value 0.948 | S. cerevisiae deletion strains, locus YLR258W, strain gsy2, stronger effect = lower value 0.998 | S. cerevisiae deletion strains, locus YLR262C, strain YPT6 (second series), stronger effect = lower value 0.989 | S. cerevisiae deletion strains, locus YLR262C, strain YPT6, stronger effect = lower value 0.903 | S. cerevisiae deletion strains, locus YLR268W, strain sec22, stronger effect = lower value 1.08 | S. cerevisiae deletion strains, locus YLR320W, strain mms22, stronger effect = lower value 0.96 | S. cerevisiae deletion strains, locus YLR330W, strain CHS5, stronger effect = lower value 0.979 | S. cerevisiae deletion strains, locus YLR342W, strain FKS1 (second series), stronger effect = lower value 0.98 | S. cerevisiae deletion strains, locus YLR342W, strain FKS1, stronger effect = lower value 0.985 | S. cerevisiae deletion strains, locus YLR357W, strain rsc2, stronger effect = lower value 0.996 | S. cerevisiae deletion strains, locus YLR370C, strain arc18, stronger effect = lower value 0.982 | S. cerevisiae deletion strains, locus YLR371W, strain rom2, stronger effect = lower value 0.95 | S. cerevisiae deletion strains, locus YLR384C, strain iki3, stronger effect = lower value 0.987 | S. cerevisiae deletion strains, locus YLR418C, strain cdc73, stronger effect = lower value 0.994 | S. cerevisiae deletion strains, locus YML016C, strain PPZ1, stronger effect = lower value 0.973 | S. cerevisiae deletion strains, locus YML032C, strain rad52, stronger effect = lower value 0.998 | S. cerevisiae deletion strains, locus YML120C, strain ndi1, stronger effect = lower value 0.959 | S. cerevisiae deletion strains, locus YML124C, strain tub3, stronger effect = lower value 0.98 | S. cerevisiae deletion strains, locus YMR058W, strain fet3, stronger effect = lower value 0.986 | S. cerevisiae deletion strains, locus YMR078C, strain ctf18, stronger effect = lower value 0.979 | S. cerevisiae deletion strains, locus YMR125W, strain sto1, stronger effect = lower value 0.978 | S. cerevisiae deletion strains, locus YMR129W, stronger effect = lower value 0.99 | S. cerevisiae deletion strains, locus YMR205C, strain PFK2, stronger effect = lower value 0.947 | S. cerevisiae deletion strains, locus YMR223W, strain ubp8, stronger effect = lower value 0.945 | S. cerevisiae deletion strains, locus YMR231W, strain pep5, stronger effect = lower value 0.991 | S. cerevisiae deletion strains, locus YMR263W, strain SAP30, stronger effect = lower value 0.993 | S. cerevisiae deletion strains, locus YMR307W, strain GAS1, stronger effect = lower value 0.935 | S. cerevisiae deletion strains, locus YNL067W, strain RPL9B, stronger effect = lower value 0.999 | S. cerevisiae deletion strains, locus YNL071W, strain lat1, stronger effect = lower value 0.991 | S. cerevisiae deletion strains, locus YNL128W, strain TEP1, stronger effect = lower value 0.953 | S. cerevisiae deletion strains, locus YNL153C, strain GIM3, stronger effect = lower value 1.01 | S. cerevisiae deletion strains, locus YNL175C, strain NOP13, stronger effect = lower value 0.994 | S. cerevisiae deletion strains, locus YNL183C, strain NPR1, stronger effect = lower value 0.945 | S. cerevisiae deletion strains, locus YNL197C, strain WHI3, stronger effect = lower value 0.993 | S. cerevisiae deletion strains, locus YNL209W, strain ssb2, stronger effect = lower value 0.984 | S. cerevisiae deletion strains, locus YNL224C, strain SQS1, stronger effect = lower value 1.01 | S. cerevisiae deletion strains, locus YNL233W, strain BNI4, stronger effect = lower value 0.998 | S. cerevisiae deletion strains, locus YNL248C, strain rpa49, stronger effect = lower value 1 | S. cerevisiae deletion strains, locus YNL250W, strain rad50, stronger effect = lower value 0.98 | S. cerevisiae deletion strains, locus YNL271C, strain bni1, stronger effect = lower value 0.987 | S. cerevisiae deletion strains, locus YNL298W, strain CLA4, stronger effect = lower value 0.996 | S. cerevisiae deletion strains, locus YNL307C, strain MCK1, stronger effect = lower value 0.999 | S. cerevisiae deletion strains, locus YNL322C, strain KRE1 (second series), stronger effect = lower value 0.98 | S. cerevisiae deletion strains, locus YNL322C, strain KRE1, stronger effect = lower value 0.989 and 0.993 | S. cerevisiae deletion strains, locus YNR049C, strain mso1, stronger effect = lower value 0.972 | S. cerevisiae deletion strains, locus YNR052C, strain pop2, stronger effect = lower value 0.98 | S. cerevisiae deletion strains, locus YOL006C, strain TOP1, stronger effect = lower value 1.02 | S. cerevisiae deletion strains, locus YOL012C, strain htz1 0.984 | S. cerevisiae deletion strains, locus YOL147C, strain pex11, stronger effect = lower value 0.987 | S. cerevisiae deletion strains, locus YOR001W, strain rrp6, stronger effect = lower value 1.02 | S. cerevisiae deletion strains, locus YOR061W, strain CKA2, stronger effect = lower value 0.964 | S. cerevisiae deletion strains, locus YOR069W, strain VPS5, stronger effect = lower value 0.987 | S. cerevisiae deletion strains, locus YOR070C, strain gyp1, stronger effect = lower value 0.996 | S. cerevisiae deletion strains, locus YOR080W, strain dia2, stronger effect = lower value 0.984 | S. cerevisiae deletion strains, locus YOR083W, strain WHI5 (second series), stronger effect = lower value 1.01 | S. cerevisiae deletion strains, locus YOR083W, strain WHI5, stronger effect = lower value 0.974 | S. cerevisiae deletion strains, locus YOR106W, strain vam3, stronger effect = lower value 0.944 | S. cerevisiae deletion strains, locus YOR136W, strain idh2, stronger effect = lower value 0.988 | S. cerevisiae deletion strains, locus YOR144C, strain elg1, stronger effect = lower value 0.988 | S. cerevisiae deletion strains, locus YOR184W, strain ser1, stronger effect = lower value 1 | S. cerevisiae deletion strains, locus YOR231W, strain MKK1, stronger effect = lower value 1.02 | S. cerevisiae deletion strains, locus YOR265W, strain rbl2, stronger effect = lower value 0.989 | S. cerevisiae deletion strains, locus YOR270C, strain vph1, stronger effect = lower value 0.979 | S. cerevisiae deletion strains, locus YOR290C, strain snf2, stronger effect = lower value 0.896 | S. cerevisiae deletion strains, locus YOR316C, strain cot1, stronger effect = lower value 0.993 | S. cerevisiae deletion strains, locus YPL051W, strain arl3, stronger effect = lower value 1 | S. cerevisiae deletion strains, locus YPL055C, strain LGE1, stronger effect = lower value 0.988 and 0.98 | S. cerevisiae deletion strains, locus YPL078C, strain atp4, stronger effect = lower value 0.968 | S. cerevisiae deletion strains, locus YPL106C, strain sse1, stronger effect = lower value 0.948 | S. cerevisiae deletion strains, locus YPL240C, strain hsp82, stronger effect = lower value 0.981 | S. cerevisiae deletion strains, locus YPL241C, strain CIN2, stronger effect = lower value 0.976 | S. cerevisiae deletion strains, locus YPL256C, strain CLN2, stronger effect = lower value 0.993 | S. cerevisiae deletion strains, locus YPR119W, strain clb2, stronger effect = lower value 0.982 | S. cerevisiae deletion strains, locus YPR141C, strain kar3, stronger effect = lower value 0.974 | S. cerevisiae deletion strains, locus YPR163C, strain tif3, stronger effect = lower value 0.993 | S. cerevisiae deletion strains, locus YPR167C, strain met16, stronger effect = lower value 0.995 | S. cerevisiae deletion strains, strain wtn01, stronger effect = lower value 1.04 | S. cerevisiae strains, strain wild type, stronger effect = lower value 0.992

From PubChem BioAssay AID1159580 (chemical genetic matrix, 2015)
